NR1D1 modulator: Rev-erb alpha (human) modulation. Rev-erbα–FITC-DNA binding, fluorescence polarization, 90 min. activity, % at 10 µM. hit rate 0.79% among 370,000;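 active = activity above about 14%, limit read from the data; passing the limit was not always enough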
Target sequence (P20393 whole entry, looked up): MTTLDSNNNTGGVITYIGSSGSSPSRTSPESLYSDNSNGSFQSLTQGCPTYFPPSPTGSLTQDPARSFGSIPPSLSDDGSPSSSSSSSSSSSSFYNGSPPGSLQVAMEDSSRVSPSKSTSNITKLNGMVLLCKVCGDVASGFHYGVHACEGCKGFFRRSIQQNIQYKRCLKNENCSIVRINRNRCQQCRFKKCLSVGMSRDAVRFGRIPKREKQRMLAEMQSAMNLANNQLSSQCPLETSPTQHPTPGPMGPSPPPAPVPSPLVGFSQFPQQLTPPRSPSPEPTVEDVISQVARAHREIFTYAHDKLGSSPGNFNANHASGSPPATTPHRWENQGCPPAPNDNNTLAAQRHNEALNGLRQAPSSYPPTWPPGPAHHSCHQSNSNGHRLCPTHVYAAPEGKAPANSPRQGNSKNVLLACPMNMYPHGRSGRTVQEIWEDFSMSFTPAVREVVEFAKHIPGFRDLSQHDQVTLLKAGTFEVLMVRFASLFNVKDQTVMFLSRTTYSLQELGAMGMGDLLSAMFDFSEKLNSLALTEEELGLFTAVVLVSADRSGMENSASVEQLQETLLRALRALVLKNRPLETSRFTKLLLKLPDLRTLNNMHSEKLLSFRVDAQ
DAX1 inh-1: inhibits human nuclear receptor DAX1; AID 504766; hit rate 0.99% among 340,000; P51843; inhibition, % at 6.75 µM; HEK293 Gal4-DAX1 luciferase reporter, luminescence;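 active = inhibition above the mean over all tested compounds plus 3 SD, cut at about 4.2% in these data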;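 also: inhibition shows as a rise in luminescence from relieved DAX1 repression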
hcDAF-12 act: activates DAF-12 receptor from parasite H. contortus; hit rate 1.4% among 370,000; AID 652067; activation, % at 6.8 µM; HEK293 hcDAF-12 lit1-tk-luc reporter, luminescence; 0% DMSO, 100% Δ7-dafachronic acid;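 active = activation above the mean of all tested compounds plus 3 SD, cut at about 5.5% in these data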
ssDAF12 agonist: S. stercoralis DAF-12 activation, primary screen | hit rate 1% among 370,000 | activation, % at 6.8 µM | HEK293 ssDAF-12/GRIP1 lit1-tk-luc reporter, luminescence; % of 3 µM dafachronic acid response;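 active = activation above the mean over all tested compounds plus 3 SD, cut at about 0.9% in these data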
hgDAF12 agonist: agonists of H. glycines DAF-12 nuclear receptor; HEK293 GAL4-hgDAF12 UAS-luciferase reporter, agonist luminescence; normalized to butyrate control; activation, % at 6.8 µM; hit rate 1.8% among 370,000;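 active = activation above a cutoff set at the mean of all screened compounds plus 3 SD, cut at about 10% in these data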
DAX1 inh-2: blocks DAX1 repression of SF-1 activated StAR promoter. HEK293T StAR-luciferase reporter, SF-1/DAX-1 repression relief. inhibition, % at 6.8 µM. hit rate 1.1% among 370,000;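 active = inhibition above the mean over all tested compounds plus 3 SD, cut at about 3.6% in these data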;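 also: higher inhibition means more luminescence from relief of DAX-1 repression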
hgDAF12 conf: confirmation of H. glycines DAF-12 agonists; shares compounds with hgDAF12 agonist; HEK293 GAL4-hgDAF12 luciferase reporter, agonist mode; percent of butyrate response; activation, % at 6.8 µM; hit rate 80% among 3,300;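 active = mean activation over triplicate wells above the hit cutoff derived from the earlier primary screen, cut at about 11% in these data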
LXR ag 2: LXR-beta agonism as DAF-12 counter-screen | shares compounds with hgDAF12 agonist | HEK293 Gal4-LXR luciferase reporter, 24 h | activation, % at 6.8 µM | 3,300 tested, under 10 active | AID 743051;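 active = mean activation of the triplicate above a set limit carried over from the primary screen, none filed active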
Of the large screens only hits and unclear results are named; the others gave an inactive call (follow-up assays come after a bar, where shown). The list is not random: actives were taken first. Their share in the collection is about 4.8%.

S=c1[nH]c(-c2ccccc2)cn1/N=C/c1cccs1	hcDAF-12 act 5.6, hgDAF12 agonist 14 | hgDAF12 conf inactive | LXR ag 2 inactive
O=C(c1ccc(Cl)cc1)N1CCc2c([nH]c3ccccc23)C1C(F)(F)F (stereo not drawn)	none
CCCC(=O)Nc1ccc2c(c1)COC2=O	none
NC(=O)c1c(N)[nH]c(C(=O)c2ccccc2)c1-c1ccccc1Cl	none (no result: DAX1 inh-1)
COC(=O)C[C@@H]1C[C@H]2c3cc(NC(=O)Nc4ccccc4F)ccc3O[C@H]2[C@@H](CO)O1	none (no result: DAX1 inh-1)
CN(C)c1ccc(/C=C/C(=O)c2ccc(O)cc2)cc1	DAX1 inh-1 5.5, hgDAF12 agonist 19, DAX1 inh-2 3.7 | hgDAF12 conf 14 | LXR ag 2 inactive
O=C(NCc1ccccn1)c1ccc(Cl)s1	none
C=CC[C@]12C[C@@]3(O[C@H](c4ccc(C(F)(F)F)cc4)N=C3C[C@H](c3ccc(OC)cc3)[C@H]1C)N(Cc1ccncc1)C2=O	none (no result: DAX1 inh-1)
O=C1C(NC(=O)N2c3ccccc3C=Cc3ccccc32)CCCCN1Cc1cccc(C(F)(F)F)c1 (stereo not drawn)	none (no result: DAX1 inh-1)
c1ccc2sc(-c3csc4c3CCNC4)nc2c1	none (no result: DAX1 inh-1, DAX1 inh-2)
COc1ccc(-c2nc(S(=O)(=O)c3ccccc3)c(NCCCN3CCOCC3)o2)cc1	none
COc1ccc(-c2cc(C(=O)N3CCCC3)no2)cc1	hgDAF12 agonist 14 | hgDAF12 conf inactive | LXR ag 2 inactive
CS(=O)(=O)N1N=C(c2ccc(Br)cc2)CC1c1cccs1 (stereo not drawn)	hgDAF12 agonist 14 | hgDAF12 conf inactive | LXR ag 2 inactive
C[C@@H]1C[C@H]2[C@@H](Cc3ccccc3)C(=O)N3[C@H](c4ccccc4)[C@H](C)C[C@H]3[C@@H](Cc3ccccc3)C(=O)N2[C@@H]1c1ccccc1	none (no result: DAX1 inh-1)
Cc1ccc(NC(=O)OC2CC3CC2[C@H]2CCCCN2[C@H]3Cc2ccccc2)cc1 (stereo partly drawn)	none (no result: DAX1 inh-1)
CNc1cncc(-c2ccc(CN(C)C)cc2)n1	hgDAF12 agonist 16, DAX1 inh-2 4.0 (no result: DAX1 inh-1) | hgDAF12 conf inactive | LXR ag 2 inactive
CCc1ccc(NC(=O)c2ccccc2SC)cc1	hgDAF12 agonist 16 | hgDAF12 conf inactive | LXR ag 2 inactive
COc1ccc(-c2csc(NC(=O)c3cccc(N4C(=O)CCC4=O)c3)n2)cc1OC	none
O=C(COc1ccc(F)cc1)c1ccc2c(c1)CCCC2	hgDAF12 agonist 14 | hgDAF12 conf 13 | LXR ag 2 inactive
COc1ccc(/C=C(/C(=O)c2ccc(Cl)cc2Cl)n2cncn2)cc1	none
O=C(Nc1nc2c(Br)cccc2s1)c1ccc2c(c1)OCCO2	hgDAF12 agonist 15 (no result: DAX1 inh-1, DAX1 inh-2) | hgDAF12 conf inactive | LXR ag 2 inactive
CCn1c(O)c(/C=C2\C=Nc3ccccc32)sc1=O	hgDAF12 agonist 14 | hgDAF12 conf 22 | LXR ag 2 inactive
CC(=O)c1cnc2c(-c3ccc(Cl)cc3)c(C)nn2c1C	none
Nn1c(SCC(=O)N2c3ccccc3Sc3ccc(Cl)cc32)nnc1-c1n[nH]c2c1CCC2	none (no result: DAX1 inh-1)
COc1cc(C=Nn2c(-c3ccc(F)cc3)n[nH]c2=S)ccc1OCc1ccccc1	none (no result: DAX1 inh-1)
Cc1ccc(C2(C)NC(=O)N(CC(=O)Nc3ccc(-c4nc5ccc(C)cc5s4)cc3)C2=O)cc1 (stereo not drawn)	ssDAF12 agonist 1.1, hgDAF12 agonist 24 | hgDAF12 conf 12 | LXR ag 2 inactive
CCc1sc(C(=O)Nc2ncccc2C)cc1C	none
CC[C@@]1(c2cccc(Cl)c2)C(=O)N(C(=O)OC(C)C)N1C(=O)OC(C)C	none (no result: DAX1 inh-1)
O=C(NCc1ccccc1)[C@@H]1CCCN1C(=O)[C@H]1CCCN1C(=O)c1ccc(F)cc1F	none (no result: DAX1 inh-1)
O=C(c1cc(-c2ccccc2O)on1)N1CCCCCC1	hgDAF12 agonist 14 | hgDAF12 conf inactive | LXR ag 2 inactive
NC(=O)c1cccnc1Nc1cccc([N+](=O)[O-])c1	DAX1 inh-1 4.3, hgDAF12 agonist 14 | hgDAF12 conf inactive | LXR ag 2 inactive
O=C1NC(=Nc2ccccc2)S/C1=C/c1cccs1	hgDAF12 agonist 15 | hgDAF12 conf inactive | LXR ag 2 inactive
COc1cccc(CSc2nc3ccncc3[nH]2)c1	hgDAF12 agonist 15 | hgDAF12 conf 14 | LXR ag 2 inactive
Cc1[nH]c2ccccc2c1CC(=O)Nc1ccc(Nc2cccnc2)c(-c2ccc(OC(F)(F)F)cc2)c1	none (no result: DAX1 inh-1)
Clc1ccc(-c2nnc(SCc3cccc4ccccc34)n2Cc2ccco2)cc1	none (no result: DAX1 inh-1)
O=C(c1cc(-c2ccc(Br)cc2)on1)N1CCCC1	hgDAF12 agonist 19 | hgDAF12 conf 15 | LXR ag 2 inactive
COc1ccc(CCNC(=O)c2ccc(NS(=O)(=O)c3ccc4[nH]c(=O)[nH]c4c3)cc2)cc1	none
CCN(CC)S(=O)(=O)c1cc(C(=O)OCC(=O)Nc2ccc(-c3nc4ccc(C)cc4s3)cc2)ccc1F	ssDAF12 agonist 1.2, hgDAF12 agonist 16 | hgDAF12 conf 19 | LXR ag 2 inactive
O=C(Nc1cccc(Cl)c1)c1ccc2c(c1)OCCO2	hcDAF-12 act 6.5, hgDAF12 agonist 21 | hgDAF12 conf 18 | LXR ag 2 inactive
Cc1ccc(-c2nc3ccccn3c2C=O)cc1	hcDAF-12 act 5.8, hgDAF12 agonist 14 | hgDAF12 conf 12 | LXR ag 2 inactive
COc1ccc(N/C=C/C(=O)c2ccc(Cl)cc2)cc1	hgDAF12 agonist 13 | hgDAF12 conf 16 | LXR ag 2 inactive
N/C(=N\OC(=O)COc1ccc(Br)cc1Cl)c1ccncc1	hcDAF-12 act 6.3, hgDAF12 agonist 14, DAX1 inh-2 4.0 | hgDAF12 conf 16 | LXR ag 2 inactive
CCC(=O)NC(=S)Nc1ccc(-c2nc3ccc(C)cc3s2)cc1	hgDAF12 agonist 17 | hgDAF12 conf 13 | LXR ag 2 inactive
COC(=O)[C@]12C[C@H](CC(=O)N3CCCC3)C(=O)N(Cc3ccccc3)C1=C[C@H](C1CCCC1)O[C@@H]2C	none (no result: DAX1 inh-1)
Cc1oc(-c2ccc(-c3ccccc3)cc2)nc1CN1CCN(CC(=O)N(C)C)CC1	hcDAF-12 act 6.5, hgDAF12 agonist 15 | hgDAF12 conf 14 | LXR ag 2 inactive
COc1cc(NC(=O)C2C3C=CC(C3)C2C(=O)O)ccc1NC(=O)c1ccccc1 (stereo not drawn)	none
Cc1ccc(NC(=O)c2[nH]cnc2C(=O)NN)cc1	hgDAF12 agonist 13 | hgDAF12 conf inactive | LXR ag 2 inactive

Screens as filed in PubChem BioAssay.
